From ChEMBL document CHEMBL5606460, “ASAP - DENV-2 NS2B-NS3 protease fluorescence single point” (2024) come the findings set out here.

This assay has as its target Genome polyprotein (dengue virus type 2) (UniProt P29990).
Where [1] appears, read: Thailand/16681/1984, Concentration 25.0 uM, Number of replicates 1.0.

Hit rate of the full screen: of about 2,000 compounds, about 110 (5.5%) showed an effect of 50% or more. The full list was thinned out, with strong results kept by preference.

`Cc1cc(CO)c2cccc(Cc3cccc(C(=O)NCC(=O)O)c3)c2n1`: the inhibition (in general, the relative decrease from the control value, in per cent) turned out to be 63.2% (Thailand/16681/1984, Concentration 49.95 uM, Number of replicates 2.0, Standard deviation 0.8336363408632846 %) and 79.2% (Thailand/16681/1984, Concentration 99.9 uM, Number of replicates 2.0, Standard deviation 0.025873444538655716 %). Take `Cc1cc(CO)c2cccc(Cc3ccccc3C(=O)NCC(N)=O)c2n1`: the inhibition by setting is: (Thailand/16681/1984, Concentration 49.95 uM, Number of replicates 2.0, Standard deviation 0.5253345885233084 %) 1.79%; (Thailand/16681/1984, Concentration 99.9 uM, Number of replicates 2.0, Standard deviation 0.6122918820772879 %) 9.88%. Take `O=Cc1ccc(N2CCC(C(=O)N3CCc4ccc([N+](=O)[O-])cc4C3)CC2)cc1`: under setting [1], the inhibition was determined as 16.6%. In the case of `O=Cc1ccc(N2CCC(C(=O)NCC3CCC(C(F)(F)F)CC3)CC2)cc1` (stereo unspecified), the inhibition under setting [1] is 12.8%.

`Cc1cc(C)nc(CCNC(=O)C2CCN(c3ccc(C=O)cc3)CC2)n1`: the inhibition under setting [1] came out at 10.6%. In the case of `C[C@@H](CNc1cc(Cl)cc(C(=O)NC(C)(C)CO)c1)c1ccc(F)cc1`, the inhibition is, setting by setting: (Thailand/16681/1984, Concentration 49.5 uM, Number of replicates 2.0, Standard deviation 1.7964155145983758 %) -4.87%; (Thailand/16681/1984, Concentration 99.01 uM, Number of replicates 2.0, Standard deviation 2.367041527999976 %) -8.66%. `O=Cc1ccc(N2CCC(C(=O)NCc3ccc(Br)cn3)CC2)cc1`: the inhibition under setting [1] is 13.7%. As for `Cc1cc(CO)c2cccc(NC(=O)[C@H]3CCNC3)c2n1`, the inhibition was -0.539% (Thailand/16681/1984, Concentration 49.95 uM, Number of replicates 2.0, Standard deviation 1.8979597481282788 %) and 2.99% (Thailand/16681/1984, Concentration 99.9 uM, Number of replicates 2.0, Standard deviation 1.976292784952565 %). On to `Cc1cc(CO)c2cccc(NC(=O)C3CNC3)c2n1`, for which the inhibition (Thailand/16681/1984, Concentration 99.9 uM, Number of replicates 2.0, Standard deviation 1.2849235527062883 %) was -8.19%. In the case of `Cc1cc(CO)c2cccc(NC(=O)[C@@H]3CCCC[C@H]3N)c2n1`, the inhibition (Thailand/16681/1984, Concentration 49.95 uM, Number of replicates 2.0, Standard deviation 4.042326157041073 %) was -9.54%.

`Cc1cc(CO)c2cccc(NC(=O)C3CCC(CN)CC3)c2n1` (stereo unspecified): the inhibition is 96% (Thailand/16681/1984, Concentration 49.95 uM, Number of replicates 2.0, Standard deviation 1.7984525560806044 %) and 98.2% (Thailand/16681/1984, Concentration 99.9 uM, Number of replicates 2.0, Standard deviation 0.012834221133749364 %). `Cc1cc(CO)c2cccc(NC(=O)[C@@H]3CCCC[C@H]3C(=O)O)c2n1`: the inhibition (Thailand/16681/1984, Concentration 49.95 uM, Number of replicates 2.0, Standard deviation 1.6403651221128503 %) is 4.53% and the inhibition (Thailand/16681/1984, Concentration 99.9 uM, Number of replicates 2.0, Standard deviation 0.7343808497949172 %) is 11.1%.

In the case of `Cc1cc(CO)c2cccc(NC(=O)C3CC(N)C3)c2n1` (stereo unspecified), the inhibition turned out to be 31.4% (Thailand/16681/1984, Concentration 49.95 uM, Number of replicates 2.0, Standard deviation 0.3514210972334106 %) and 78.8% (Thailand/16681/1984, Concentration 99.9 uM, Number of replicates 2.0, Standard deviation 0.19619256829384746 %). Take `Cc1cc(CO)c2cccc(NC(=O)C3CCN(C)CC3)c2n1`: the inhibition (Thailand/16681/1984, Concentration 99.9 uM, Number of replicates 2.0, Standard deviation 2.5723142976307076 %) came to 0.725%. Take `Cc1cc(CO)c2cccc(NC(=O)CNC3CC3)c2n1`: the inhibition by setting is: (Thailand/16681/1984, Concentration 49.95 uM, Number of replicates 2.0, Standard deviation 1.6119901778213759 %) 15.9%; (Thailand/16681/1984, Concentration 99.9 uM, Number of replicates 2.0, Standard deviation 1.4451149573517064 %) 30.7%. As to `Cc1cc(CO)c2cccc(NC(=O)C3CCC(N)CC3)c2n1` (stereo unspecified), the inhibition came out at 80.8% (Thailand/16681/1984, Concentration 49.95 uM, Number of replicates 2.0, Standard deviation 0.3430335372049546 %) and 98.8% (Thailand/16681/1984, Concentration 99.9 uM, Number of replicates 2.0, Standard deviation 0.009052468710563864 %). Turning to `Cc1cc(CO)c2cccc(NC(=O)[C@@H]3CC(=O)CCN3)c2n1`, the inhibition is 1.29% (Thailand/16681/1984, Concentration 49.95 uM, Number of replicates 2.0, Standard deviation 1.684279261738791 %) and -1.57% (Thailand/16681/1984, Concentration 99.9 uM, Number of replicates 2.0, Standard deviation 1.6842793565692 %). `CN(CCc1ccccc1F)C(=O)C1CCN(c2ccc(C=O)cc2)CC1`: the inhibition under setting [1] turned out to be 13.4%.

As for `O=Cc1ccc(N2CCC(C(=O)Nc3ccc([N+](=O)[O-])c4ccccc34)CC2)cc1`, under setting [1], the inhibition turned out to be 13.5%.

For the compound `CN(Cc1nc2ccsc2c(=O)[nH]1)C(=O)C1CCN(c2ccc(C=O)cc2)CC1`, the inhibition under setting [1] came out at 11.8%.

Consider `O=Cc1ccc(N2CCC(C(=O)N[C@H](c3ccccc3)C(F)(F)F)CC2)cc1`, for which the inhibition under setting [1] came to 13.1%. Consider `Cc1cc(CO)c2cccc(CC(=O)NCc3c(C)noc3C)c2n1`, for which the inhibition reads like this: (Thailand/16681/1984, Concentration 49.95 uM, Number of replicates 2.0, Standard deviation 0.8979901952671747 %) -6.95%; (Thailand/16681/1984, Concentration 99.9 uM, Number of replicates 2.0, Standard deviation 0.7380557178102791 %) -7.49%. With `Cc1cc(CO)c2cccc(CC(=O)Nc3cc(C)[nH]n3)c2n1`, the inhibition is, setting by setting: (Thailand/16681/1984, Concentration 49.95 uM, Number of replicates 2.0, Standard deviation 0.6660500187655393 %) 4.74%; (Thailand/16681/1984, Concentration 99.9 uM, Number of replicates 2.0, Standard deviation 2.9944546877986085 %) 12.6%. With `Cc1cc(CO)c2cccc(CC(=O)Nc3cc(C)on3)c2n1`, the inhibition runs as follows: (Thailand/16681/1984, Concentration 49.95 uM, Number of replicates 2.0, Standard deviation 0.056769444720657654 %) 98.7%; (Thailand/16681/1984, Concentration 99.9 uM, Number of replicates 2.0, Standard deviation 0.01177144620169866 %) 99.4%. As for `Cc1cc(CO)c2cccc(Cc3cccc(C(=O)Nc4cc(C)on4)c3)c2n1`, the inhibition runs as follows: (Thailand/16681/1984, Concentration 49.95 uM, Number of replicates 2.0, Standard deviation 1.544383261062021 %) 29.6%; (Thailand/16681/1984, Concentration 99.9 uM, Number of replicates 2.0, Standard deviation 16.942938692438737 %) 63.9%. For `Cc1cc(CO)c2cccc(Cc3cccc(C(=O)Nc4cc(C)[nH]n4)c3)c2n1`, the inhibition (Thailand/16681/1984, Concentration 49.95 uM, Number of replicates 2.0, Standard deviation 1.9137700846759278 %) amounted to 0.711% and the inhibition (Thailand/16681/1984, Concentration 99.9 uM, Number of replicates 2.0, Standard deviation 1.69961162141419 %) is 3.33%.
